Source: PubChem BioAssay (NCI)
Compounds without any hit were thinned out: in the full panel of roughly 79,000, 15% have a hit. Active and inactive are the calls of the source. No stated cut-off is given here; in the data, active means growth inhibition above about 70%; inactive means the rest.

Legend:
[1] = NCI Yeast Anticancer Drug Screen. Data for the rad50 strain (AID 155);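 further: 0% = growth of vehicle-only cultures of the same strain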; settings: S. cerevisiae rad50 strain growth inhibition; at 50.0 µM; stronger effect = higher value
Method in brief: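 Cells are treated with compound, grown, and their growth is then scored against vehicle-only cultures of the same repair-deficient yeast strain.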

[2] = NCI Yeast Anticancer Drug Screen. Data for the mec2-1 strain (AID 157); settings: S. cerevisiae mec2-1 strain, at 50.0 µM, stronger effect = higher value
Method in brief: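 Each compound was tested on mec2-1 yeast, a strain altered in DNA damage repair or cell cycle control. Growth inhibition is reported relative to vehicle.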

[3] = NCI Yeast Anticancer Drug Screen. Data for the cln2 rad14 strain (AID 165);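 further: 0% = growth equal to vehicle treated cultures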; settings: S. cerevisiae cln2 rad14 strain, at 50.0 µM, stronger effect = higher value
Method in brief: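 Test compounds were added to cln2 rad14 yeast cultures; inhibition of growth was then determined by comparison with vehicle treatment.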

[4] = NCI Yeast Anticancer Drug Screen. Data for the bub3 strain (AID 167); settings: S. cerevisiae bub3 mutant strain, at 50.0 µM, stronger effect = higher value
Method in brief: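 Part of a panel of yeast mutants defective in DNA damage repair or cell cycle regulation. Each strain is grown with compound, and inhibition is calculated relative to solvent-treated cultures.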

[5] = NCI Yeast Anticancer Drug Screen. Data for the mlh1 rad18 strain (AID 175); settings: S. cerevisiae mlh1 rad18 strain growth inhibition; at 50.0 µM; stronger effect = higher value
Method in brief: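 Inhibition values reflect reduced growth of mutant yeast versus vehicle-treated controls following compound exposure; the mutations affect DNA damage repair.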

[6] = NCI Yeast Anticancer Drug Screen. Data for the sgs1 mgt1 strain (AID 161);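 further: 0% = growth of cultures given vehicle only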; settings: S. cerevisiae sgs1 mgt1 strain, at 50.0 µM, stronger effect = higher value
Method in brief: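 Inhibition of yeast growth, normalised to vehicle-treated controls, is reported for a strain bearing genetic alterations in DNA damage repair.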

Measured: growth inhibition

C[C@@H]1C[C@@H]2OC(=O)[C@]3(C)[C@H]2[C@@H](OC3(C)O)[C@]2(C)C(=O)C=C[C@@H]12 (stereo not given in full)
inactive: [1] -27.6% | [2] -45.6% | [3] -12.7% | [4] -48.6% | [5] -35.5%

Clc1c(Cl)c(Cl)c2nn(C3CCCO3)nc2c1Cl (stereo not given)
inactive: [1] 15.3% | [2] 3.2% | [3] -17.1% | [4] 12.1% | [5] -45.6%

COC(=O)c1ccc(NC(=O)O/N=C(\Cl)C(C)C)cc1
inactive: [1] -21.6% | [2] -20.7% | [6] 59.7% | [4] 34.1% | [5] 0.75%

CCC(C)C1(O)OC2CC3(C)OC(=CC3=O)/C(C)=C\C3OC(=O)C1(C)C32 (stereo not given)
inactive: [1] 7.65% | [2] -31.2% | [3] 6.4% | [4] -20.1% | [5] -35.9%

CC(=O)C(C(C)=O)c1ccccc1
inactive: [1] -5.15% | [2] 2.7% | [6] 3.05% | [4] 4.05% | [5] -5.75%

COc1ccccc1-c1n[nH]c(-c2ccccc2O)n1
inactive: [1] 31.7% | [2] -24.1% | [6] 27.8% | [4] 22.9% | [5] -54.1%

O=C(O)CCNC(=O)c1ccccc1
inactive: [1] -6.2% | [2] -7.4% | [6] -20% | [4] 7.95% | [5] -12.8%

COc1ccc2cc(CN3CCC(C4CCNCC4)CC3)ccc2c1
active: [5] 86%
inactive: [1] 15.6% | [2] -4.8% | [6] 1.55% | [4] 20.8%

COC(=O)/C=C\C(C#N)(C#N)N=Cc1ccsc1
inactive: [1] 67.9% | [3] 29.6%
active: [2] 75.5% | [4] 74% | [5] 87.6%

CC(C)C1OC(N)=C(C#N)C1(C#N)C#N (stereo not given)
inactive: [1] 8.9% | [2] 27% | [3] -11.8% | [4] -19% | [5] -38.6%

CC1OC(Oc2c(-c3cc(O)c(O)c(O)c3)oc3cc(O)cc(O)c3c2=O)C(O)C(O)C1O (stereo not given)
inactive: [1] -14.2% | [2] -16.8% | [3] 9.75% | [4] -21.2%

c1ccc(N(c2ccccc2)c2ccccc2)cc1
inactive: [1] 5% | [2] -14.7% | [6] 1.9% | [4] -10.4% | [5] 4.05%

CCCCCCSC[C@H](OC(C)=O)[C@@H](OC(C)=O)[C@@H](OC(C)=O)[C@@H](COC(C)=O)OC(C)=O
inactive: [1] -7% | [2] -14.8% | [3] -2.95% | [4] 9% | [5] -5.35%

OCC(CO)(CO)COCC(CO)(CO)COCC(CO)(CO)CO
inactive: [1] -43% | [2] -42.5% | [6] -20.9% | [4] -9.15% | [5] -25.1%

Cc1ccc(-c2noc(C)n2)cc1
inactive: [1] -12.9% | [2] 13.2% | [3] -14.2% | [4] 4% | [5] 9.2%

COC(=O)c1nc(Br)cnc1N
inactive: [1] 8.05% | [2] -8.4% | [6] 2.1% | [4] 4% | [5] -0.45%

COc1cc([C@H]2OC[C@H]3[C@@H]2CO[C@@H]3c2cc(OC)c3c(c2)OCO3)cc(OC)c1OC
inactive: [1] 17.1% | [2] -2.25% | [3] 21.7% | [4] 39% | [5] -80.7%

COc1ccc(N=C(C)C(C)=Nc2ccc(OC)cc2)cc1
inactive: [1] -3% | [2] 3% | [3] 14.1% | [4] 11.6% | [5] -17.7%

C=C1CCN(c2ccccc2)C1=O
inactive: [1] 5.3% | [2] -2.6% | [6] -5.15% | [4] -5.05% | [5] -4.55%

NC(Cc1ccc(S(=O)(=O)O)cc1)C(=O)NC(Cc1ccc(S(=O)(=O)O)cc1)C(=O)NC(Cc1ccc(S(=O)(=O)O)cc1)C(=O)NC(Cc1ccc(S(=O)(=O)O)cc1)C(=O)O (stereo not given)
inactive: [1] -6.5% | [2] 5.65% | [3] -2.3% | [4] 5.85% | [5] 8.85%

CC(=O)[CH-]C(=O)c1ccccc1.CC(=O)[CH-]C(=O)c1ccccc1.O=S(=O)([O-])c1cc([O-])c2c([O-])cc(S(=O)(=O)[O-])cc2c1.[Na+].[Zr+4]
inactive: [1] 21.3% | [2] -7.6% | [6] 25.6% | [4] 37.9% | [5] 10.8%

C=C(C)C1CC2(C)C(C)CC(OC(=O)/C(C)=C\C)CC2C(OC(=O)/C(C)=C\C)C1O (stereo not given)
inactive: [1] 31.2% | [2] -9.65% | [6] 31.2% | [4] -1% | [5] -12.9%

NC1N=C(c2ccc(Cl)cc2)C2=C(N1)c1ccccc1CC2 (stereo not given)
inactive: [1] -7.1% | [2] 0.9% | [3] 8.05% | [4] 18.9% | [5] -50.7%

CC1CC(=O)N(N(C)C)C2(C#N)C(=O)N=C(N)C12C#N (stereo not given)
inactive: [1] 15.4% | [2] 22.6% | [3] 2.75% | [4] -4% | [5] -4.75%

O=c1c2ccccc2nc(-c2ccccc2)n1/N=C/c1ccccc1[N+](=O)[O-]
inactive: [1] 18.2% | [2] 1% | [3] 8.35% | [4] 18.4% | [5] -56.2%

OCc1ccccc1OC1OC(CO)C(O)C(O)C1O (stereo not given)
inactive: [1] 18.5% | [2] 2.6% | [6] 16.4% | [4] 21.6% | [5] -50.9%

O=C1c2c(O)cc(O)cc2OC(c2ccc(O)c(O)c2)C1O (stereo not given)
inactive: [1] 9.55% | [2] -23.6% | [6] 11.2% | [4] -9.05% | [5] -18.7%

COc1cc(Oc2c(C)c(Cl)c(OC)c(Cl)c2OC)c2c(c1Cl)COC2=O
inactive: [1] 28.5% | [2] -6.45% | [3] 17.6% | [4] -5.75%

Cc1ccc(/C=N/Nc2cnccn2)s1
inactive: [1] -30.9% | [2] -25.2% | [3] 15.2% | [4] -41.2% | [5] -9.3%

CCCCCCCC/C=C\CCCCCCCCOC(N)=O
inactive: [1] -30.7% | [2] -26.8% | [5] -17.1%

OCC1OC(Nc2ccccc2O)C(O)C(O)C1O (stereo not given)
inactive: [1] 41.5% | [2] 15.6% | [5] 25.7%

Cc1ccc2oc(C)[n+](CCC(=O)O)c2c1
inactive: [1] 15.7% | [2] 6.45% | [5] 42%

CC(=O)C1=CCC2C3CC(C)=C4CC(O)CCC4(C)C3CCC12C (stereo not given)
inactive: [1] 24.9% | [2] -1.15% | [5] -2.95%

CCCCCCCCCCCCCCCc1cc(=S)n(C)c2ccc(C)cc12
inactive: [1] 25.1% | [2] -13.5% | [5] 16.1%

NC(=O)c1ccccc1OCC(O)CO (stereo not given)
inactive: [1] -7.6% | [2] -24.4% | [5] 26.1%

Cc1ccc(CNc2ccc(I)cc2)cc1
inactive: [1] 37.5% | [2] 37.9% | [5] 33.9%

COc1ccc(-c2cc(=O)c3c(C)cc(O)cc3o2)cc1OC
inactive: [1] 6.55% | [2] 7.6% | [5] 44.2%

C/C=C(/C)N(C(C)=O)N(C(C)=O)c1ccc([N+](=O)[O-])cc1[N+](=O)[O-]
inactive: [1] 5.75% | [2] -18.2% | [5] -3.3%

S=C=NC1CCCCCCCCCCC1
inactive: [1] 18.9% | [2] -3.9% | [5] 36.6%

CC(=O)NS(=O)(=O)c1ccc2sc(C)nc2c1
inactive: [1] -32% | [2] -22.6% | [5] -27.7%

CCCCCCCCCOCC(O)COc1ccccc1[N+](=O)[O-] (stereo not given)
inactive: [1] -9.2% | [2] -15.9% | [5] -5.5%

CC(C)CC(Br)C(=O)NC(CC(C)C)C(=O)O (stereo not given)
inactive: [1] -26.2% | [2] -27.9% | [5] -23.2%

Cc1ccc(NC(=S)N(C)C)cc1C
inactive: [1] -2.7% | [2] -26.3% | [5] 1.1%

Cc1cccc(NNC(=S)Nc2ccccc2)c1
inactive: [1] 18.1% | [2] -14.8% | [5] 5.05%

C=CCNC(=O)C(O)C(O)C(=O)NCC=C (stereo not given)
inactive: [1] -25.1% | [2] -32.5% | [5] -21.2%

COc1ccc(COC(=O)N=[N+]=[N-])cc1
inactive: [1] 19.1% | [2] 3.85% | [5] 13.4%

Cc1ccc(N2CCOC2=O)cc1N1CCOC1=O
inactive: [1] -8.3% | [2] -32.6% | [5] -10.7%

C(=N\n1cnnc1)/c1ccc2c(c1)CCC2
inactive: [1] -21.6% | [2] -34.5% | [5] -20.4%

CCOC(=O)c1c(C)nc(C)c(C(=O)OCC)c1-c1cccc([N+](=O)[O-])c1
inactive: [1] 29.1% | [2] 2.35% | [5] 25.9%

COc1cc(/C=N/n2cnnc2)cc(OC)c1OC
inactive: [1] -8.35% | [2] 5.45% | [5] -13.7%

OC(c1ccc(F)cc1)(c1cccs1)C1CC1 (stereo not given)
inactive: [1] -9.55% | [2] -4.75% | [5] -20.2%

CC/C(=C\c1cccc([N+](=O)[O-])c1)C(=O)O
inactive: [1] -9.65% | [2] -25.6% | [5] -5.55%

COc1ccc(NCc2ccc(C)cc2)cc1
inactive: [1] -2.55% | [2] -17.1% | [5] 3.45%
